The nature of assay [1]: Cell Viability - H-4-II-E (AID 543).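 Also: cells exposed to compound for 40 hours; nearly all actives have a fitted effect of over 35% in size.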 Also: potency is read from the fitted curve at half-maximal effect. The method, boiled down:
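Cells seeded at 1500 per well and rested 5 hr; compounds added; 40 hr incubation at 37 °C; CellTiter-Glo added, 20 min at room temperature; luminescence read. Hill-equation fits gave AC50.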

Assay [2] in a line: Cell Viability - SH-SY5Y (AID 544).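 Also: cells exposed to compound for 40 hours; nearly all actives have a fitted effect of over 55% in size.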 Also: potency is read from the fitted curve at half-maximal effect. The following applies: SH-SY5Y neuroblastoma cell viability; viability change, negative = cytotoxic: at 92.2 µM (top of the series). The method, boiled down: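 Cells were plated at 1500 per well and allowed 5 hr at 37 °C. Compounds were added across a concentration range and incubated 40 hr at 37 °C. CellTiter-Glo was added for 20 min at room temperature before luminescence reading.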

The nature of assay [3]: Cellular Toxicity (caspase-3) Jurkat (AID 655).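 Also: cells exposed to compound for 16 h at 37 °C before reading.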 The following applies: Jurkat caspase-3 activation, luminescence; caspase-3 activation: at 92.2 µM (top of the series), DMSO = 0%, tamoxifen = 100%. The essentials:
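Jurkat cells (5000/well) in complete medium were treated with compounds for 16 hr at 37 °C, then Caspase-Glo 3/7 luminescence was read after 20 min at room temperature. Data normalized to DMSO (basal) and 100 uM tamoxifen (100%); AC50 from Hill fit.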

Assay [4] in a line: Cell Viability - LYMP2-001 (AID 921).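 Also: 0% = DMSO only and full inhibition = tetraoctylammonium bromide control wells; nearly all actives have a fitted effect of over 70% in size.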 The method, boiled down:
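Human lymphoblastoid cells (Coriell), 2500 per well, were preincubated 5 hr at 37 C, then exposed to compounds in complete medium for 24 hr at 37 C. Cellular ATP was read by CellTiter-Glo luminescence; AC50 from Hill fits of concentration-response data.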

Assay [5] is described as follows: MultiTox-Fluor Cytotoxicity Assay - LYMP1-003 - Live Cells (AID 962).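 Also: cells exposed to compound for 16 hours at 37 °C; 0% = DMSO only and full loss = 92 µM tetraoctylammonium bromide; cytotoxic hits lower the live-cell protease signal.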 The essentials: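 Acute cytotoxicity is scored as a drop in live-cell protease activity in human lymphoblastoid LYMP1-003 cells after 16 hr compound exposure at 37 C. AC50 values come from Hill-equation modelling of concentration-response data.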
A short description of assay [6]: Cell Viability - LYMP2-004 (AID 966).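 Also: plate controls were DMSO only for no effect and tetraoctylammonium bromide control for full effect; nearly all actives have a fitted effect of over 65% in size.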 The essentials:
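qHTS cytotoxicity: human lymphoblastoid line, 24 hr compound treatment, 37 C, complete medium. Viability read as cellular ATP via luciferase luminescence; tetraoctylammonium bromide served as positive control.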

Assay [7] can be described thus: Cell Viability - LYMP2-015 (AID 971).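 Also: 0% = DMSO only and full effect = 92 µM tetraoctylammonium bromide; nearly all actives have a fitted effect of over 55% in size.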 The method, boiled down: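 Cells are seeded at 2500 per well and incubated 5 hr at 37 C. Compounds are added across a concentration series for 24 hr at 37 C. CellTiter-Glo is added, and luminescence is read after 30 min at room temperature.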
Assay [8] in a line: Cell Viability - LYMP2-019 (AID 973).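 Also: 0% = DMSO alone and full effect = 92 µM tetraoctylammonium bromide; nearly all actives have a fitted effect of over 55% in size.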 The method, boiled down: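 Cytotoxicity is scored as a concentration-dependent drop in cellular ATP after cells (2500/well) receive compound for 24 hr at 37 C. Tetraoctylammonium bromide serves as positive control.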
Assay [9] is described as follows: Cell Viability - LYMP2-021 (AID 974).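 Also: compound exposure lasts 24 hours at 37 °C; nearly all actives have a fitted effect of over 55% in size.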 Also: potency is read from the fitted curve at half-maximal effect. The method, boiled down:
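Loss of cellular ATP, measured with a luciferase-based CellTiter-Glo readout, serves as the toxicity signal in human lymphoblastoid cells treated for 24 hours at 37 C. Potency is reported as AC50 from a standard Hill model.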

Assay [10] is described as follows: Cell Viability - LYMP2-025 (AID 976).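 Also: plate controls were DMSO only for no effect and tetraoctylammonium bromide control for full effect.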 The essentials:
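Acute cytotoxicity is scored as a concentration-dependent fall in intracellular ATP, measured by luciferase luminescence, in human lymphoblastoid LYMP2-025 cells exposed to compound for 24 hours at 37 C. AC50 values come from standard Hill fits.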

The nature of assay [11]: Cell Viability - LYMP2-006 (AID 978). Also: % is scaled to controls: 0 for no effect and ±100 for the full control effect; nearly all actives have a fitted effect of over 60% in size. The essentials:
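Human lymphoblastoid cells, 2500 per well, were preincubated 5 hr at 37 C, then exposed to compounds for 24 hr at 37 C in complete medium. Viability was read as intracellular ATP by CellTiter-Glo luminescence; AC50 from Hill-equation fits of qHTS concentration-response data.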

The nature of assay [12]: Cell Viability - LYMP2-007 (AID 979).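 Also: cells exposed to compound for 24 h before reading; 0% = DMSO only and the negative end = 92 µM tetraoctylammonium bromide; nearly all actives have a fitted effect of over 60% in size.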 The essentials:
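Cells are seeded at 2500 per well and rested 5 hr. Compounds are then added over a concentration series for 24 hr at 37 C. CellTiter-Glo is added for 30 min at room temperature before luminescence reading.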

The nature of assay [13]: Cell Viability - LYMP2-014 (AID 983).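 Also: plate controls were DMSO only for no effect and 92 µM tetraoctylammonium bromide for full effect; nearly all actives have a fitted effect of over 50% in size.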 The essentials: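 Cells are plated at 2500/well and left 5 hr at 37 C. Compounds are added across a concentration range and incubated 24 hr at 37 C in complete medium. CellTiter-Glo is added, and luminescence is read after 30 min at room temperature.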
A short description of assay [14]: Cell Viability - LYMP2-018 (AID 985).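 Also: compound exposure lasted 24 hr at 37 °C; plate controls were DMSO only for no effect and tetraoctylammonium bromide at 92 µM for full effect; nearly all actives have a fitted effect of over 50% in size.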 The essentials: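 Seed 2500 lymphoblastoid cells per well, incubate 5 hr at 37 C, add compound and incubate 24 hr at 37 C, add CellTiter-Glo, wait 30 min at room temperature, then read luminescence.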
A short description of assay [15]: Cell Viability - LYMP2-020 (AID 986). The essentials: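 Seed 2500 cells per well and incubate 5 hr at 37 C. Add compounds at a concentration series and incubate 24 hr at 37 C. Add CellTiter-Glo, wait 30 min at RT, read luminescence, and fit a Hill curve for AC50.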
A short description of assay [16]: Cell Viability - LYMP2-022 (AID 987). Also: nearly all actives have a fitted effect of over 55% in size. Also: potency is read from the fitted curve at half-maximal effect.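 As to viability change, negative = cytotoxic: 0% = DMSO alone and full effect = tetraoctylammonium bromide at 92 µM.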 The method, boiled down: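 Cells were seeded at 2500 per well, rested 5 hr at 37 C, and treated with titrated compounds for 24 hr at 37 C. Cellular ATP was then quantified by luciferase luminescence, and AC50 values were derived from Hill-modelled concentration-response curves.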
A short description of assay [17]: Cell Viability - LYMP2-026 (AID 989). Also: % is scaled to controls: 0 for no effect and ±100 for the full control effect; nearly all actives have a fitted effect of over 50% in size. The essentials:
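Cells are seeded at 2500 per well and held 5 hr at 37 C. Compounds are added in concentration series for 24 hr, then CellTiter-Glo reagent is applied and luminescence read.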

Assay [18] can be described thus: Cell Viability - LYMP1-002 - Assay at 40 hr (AID 994).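 Also: 0% = DMSO only and full inhibition = 92 µM tetraoctylammonium bromide; nearly all actives have a fitted effect of over 60% in size.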 The essentials: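 Cells are plated at 2500 per well and rested 5 hr at 37 C. Compounds are added and incubated 40 hr at 37 C. CellTiter-Glo reagent is added for 30 min at room temperature before luminescence is read.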
Assay [19] in a line: qHTS assay for small molecule agonists of retinoid X receptor alpha signaling (AID 588544). The note with it: HEK293T RXRa-UAS-bla, beta-lactamase reporter, 18 h; 530 nm emission.
Assay [20] is described as follows: qHTS assay for small molecule antagonists of the retinoid-related orphan receptor gamma (ROR-gamma) signaling pathway - cell viability counter screen (AID 720652; active = well fitted curve in the direction sought with a large enough effect in the repeat runs; an effect the other way counts as inactive or inconclusive;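 also: CHO reporter cells with doxycycline-induced ROR-gamma expression; compound exposure lasted 16 hr before ATP read; % is scaled to controls: 0 for no effect and ±100 for the full control effect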). The essentials:
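Steps: seed CHO cells bearing TET-inducible ROR and ROR response element-luciferase; rest 5 hr at 37 C; add compound, then doxycycline; incubate 16 hr; add CellTiter-Glo and read luminescence as ATP-based viability.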
Background: In qHTS, concentration-response curves come from the screen itself.

Values joined by “and” are separate entries in the source; they are usually repeats but may differ in a detail not shown here. Identical values can stand only once. Records with an inconclusive call do not appear. Active and inactive are the calls of the source. Unless noted, calls follow the shape of the dose curve; as a rule, active = well fitted curve in the direction sought with a large enough effect; inconclusive = small, poorly fitted or top-dose-only effect, or another doubt; inactive = no such curve, though single readings can be large; an effect the other way counts as inactive or inconclusive.

`Nc1ccc([N+](=O)[O-])cc1[N+](=O)[O-]`: the Potency in assay [1] was 20 µM (active). For the same compound, the Potency entry in [2], in [4], in assay [6], in assay [7], in assay [8] and in [9] was “inactive” each time. For the same compound, the Potency result in assay [10], in assay [11], in [12], in assay [13], in assay [14] and in [15] was “inactive” each time. Besides, the Potency result in assay [16], in assay [17], in assay [18] and in assay [20] was “inactive” in each case. The caspase-3 activation in [3] was 1.67% (inactive). Also, the outcome in [5] was inactive. Also, the max response in assay [19] was -7.45%.

Turning to `O=Cc1ccc2c(c1)OCO2`, the Potency result in assay [1], in assay [2], in assay [4], in assay [6], in assay [7] and in assay [8] was “inactive” each time. Moreover, the Potency result in [9], in assay [10], in [11], in assay [12], in assay [13] and in assay [14] was “inactive” throughout. For the same compound, the Potency result in assay [15], in assay [16], in assay [17], in assay [18] and in assay [20] was “inactive” in each case. In assay [3], the caspase-3 activation was -0.168% (inactive). Also, in [5], the call was inactive. Also, in [19], the max response was determined as 19.3%.

As for `CCOP(=S)(OCC)SCCSCC`, the Potency result in [1], in [2], in assay [4], in [6], in [7] and in [8] was “inactive” in each case. In addition, the Potency result in [9], in [10], in assay [11], in [12], in assay [13] and in assay [14] was “inactive” each time. Besides, the Potency entry in [15], in assay [16], in [17], in [18] and in [20] was “inactive” throughout. Further, in [3], the caspase-3 activation was -2.31% (inactive). Further, the compound was called inactive in [5]. Also, the max response in [19] is -7.08% and 7.34%.

Regarding `c1ccc(OCC2CO2)cc1` (configuration not stated), the Potency entry in [1], in [2], in assay [4], in assay [6], in [7] and in assay [8] was “inactive” in each case. The Potency entry in [9], in assay [10], in assay [11], in assay [12], in assay [13] and in assay [14] was “inactive” each time. Besides, the Potency result in assay [15], in [16], in assay [17], in [18] and in assay [20] was “inactive” each time. Besides, the caspase-3 activation in [3] was 1.63% (inactive). Also, the call in assay [5] was inactive. In addition, in assay [19], the max response was 6.69%.

Take `Cc1ccc(N)c(N)c1`: the Potency entry in assay [1], in assay [10], in assay [13] and in assay [17] was “inactive” in each case. Moreover, the Potency in assay [2] was 12.6 µM (active); in [9], 31.6 µM (active); in assay [16] it was 12.6 µM (active). Besides, the max response in [19] is -6.94%.

As to `O=[N+]([O-])c1cccc(O)c1`, the Potency entry in assay [1], in assay [2], in assay [4], in assay [6], in [7] and in [8] was “inactive” throughout. Further, the Potency result in [9], in assay [10], in [11], in assay [12], in assay [13] and in assay [14] was “inactive” each time. The Potency entry in assay [15], in assay [16], in [17], in assay [18] and in [20] was “inactive” each time. Moreover, the caspase-3 activation in assay [3] was 1.08% (inactive). In addition, in assay [5], the compound was classed as inactive. For the same compound, in [19], the max response amounted to 0.893%.

Regarding `Nc1ccc(Oc2ccc(N)cc2)cc1`, the Potency entry in assay [2], in [4], in assay [6], in assay [7], in assay [8] and in assay [9] was “inactive” in each case. Also, the Potency result in assay [10], in assay [11], in assay [12], in assay [13], in assay [14] and in [15] was “inactive” each time. In addition, the Potency entry in [16], in assay [17], in [18] and in assay [20] was “inactive” in each case. In addition, the caspase-3 activation in assay [3] was 3.63% (inactive). Besides, in [5], the outcome was inactive. Moreover, the max response in assay [19] was 6.59% and -0.644%.

For `O=C(Cl)c1ccccc1F`, the Potency result in assay [1], in assay [2], in [4], in [6], in [7] and in [8] was “inactive” throughout. The Potency entry in assay [9], in assay [10], in assay [11], in assay [12], in assay [13] and in [14] was “inactive” throughout. The Potency result in [15], in [16], in assay [17], in assay [18] and in assay [20] was “inactive” throughout. Also, the caspase-3 activation in assay [3] is 2.05% (inactive). In addition, in assay [5], the compound was classed as inactive. For the same compound, the max response in assay [19] was determined as 6.73%.

(Values after PubChem BioAssay (NCATS).)
